{"source": "PubChem BioAssay (NCATS)", "note": "Results filed as inconclusive are left out. A call without a number means that no potency is given here. Unmarked numbers belong to inactive results. Activity calls are given as the source filed them. Calls come from the whole dose curve; as a rule, active = well fitted inhibition curve with a large enough effect; inconclusive = small, poorly fitted or top-dose-only effect; inactive = flat fitted curve, though single readings scatter. *1 amine or outer side, *2 acyl side, *3 side chain or, on linkers, in order; H or OH if unused. Where a SMILES comes first, the peptide text is derived from it. [ ]: non-standard residue; d: D form. X13 = O=C(C(CC(O)CO)O[*:1])[*:2]; NMeV = CN[CH](C(=O)O)C(C)C; NMeA = CN[CH](C)C(=O)O; βAla = NCCC(=O)O", "data": [{"test": "P-glycoprotein substrates identified in KB-8-5-11 adenocarcinoma cell line, qHTS therapeutic library screen (AID 1346987); note: nearly all actives have a fitted effect of over 65% in size; note: potency is the fitted concentration of half-maximal effect", "conditions": "KB-8-5-11 (P-gp overexpressing) viability, CellTiter-Glo, 72 h; series mostly up to 44.5 µM", "in_short": "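Compounds are pinned in dose-response onto KB-8-5-11 cells (500 cells/well, colchicine-free medium) and left 72 h at 37 degree C. CellTiter-Glo luminescence then yields AC50 values.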", "values": [{"compound": "CN1CCN(c2nc(-c3ccc(C(=O)NC4(C(=O)NCC#N)CCCCC4)cc3)cs2)CC1", "Potency": "inactive"}, {"compound": "CC(C)=CC[C@H]1O[C@]2(O)C([C@H]3CCC4[C@@]5(C)CC[C@H](O[C@@H]6O[C@H](CO)[C@H](O)[C@H](O[C@@H]7O[C@H](CO)[C@@H](O)[C@H](O)[C@H]7O)[C@H]6O[C@@H]6O[C@@H](C)[C@H](O)[C@@H](O)[C@H]6O)C(C)(C)C5CC[C@@]4(C)[C@]3(C)[C@H]2O)[C@@]1(C)O", "note": "(some centres undefined)", "activity change, negative = cytotoxicity": "9.26% [at 9.29 µM]"}, {"compound": "C/C(=C\\CC[C@H](CO)[C@@H]1CC[C@]2(C)C3=C(CC[C@@]12C)[C@@]1(C)CCC(=O)C(C)(C)C1CC3)C(=O)O", "note": "(some centres undefined)", "Potency": "inactive"}, {"compound": "O=C(/C=C/c1ccc(O)c(O)c1)OC[C@H]1O[C@@H](OC2CCCCC2O)[C@H](O)[C@@H](O)[C@@H]1O", "note": "(some centres undefined)", "Potency": "inactive"}, {"compound": "C[C@H]1[C@H](C)C[C@@H](C(=O)O)C2CC[C@]3(C)C(=CC[C@@H]4[C@@]5(C)CC[C@H](O)C(C)(C)[C@@H]5CC[C@]43C)[C@@H]21", "note": "(some centres undefined)", "Potency": "inactive"}, {"compound": "CC(=O)O[C@@]1(C)[C@@H]2CC(=C(C)C)C(=O)C[C@@]2(C)CC[C@H]1OC(=O)C1(C)OC1C", "note": "(some centres undefined)", "Potency": "inactive"}, {"compound": "CC(C)(O)C1CC=C(C(=O)OC[C@H]2O[C@@H](OC(=O)C3=CCC(C(C)(C)O)CC3)[C@H](O)[C@@H](O)[C@@H]2O)CC1", "note": "(some centres undefined)", "Potency": "inactive"}, {"compound": "CC1=C2C(=O)C=C(CO)C2C2OC(=O)C(CS(=O)(=O)O)C2C(OC(=O)Cc2ccc(O)cc2)C1", "note": "(centres undefined)", "Potency": "inactive"}, {"compound": "CC(C)[C@@H](C(=O)O)N1Cc2c(cc(O)c3c2O[C@]2(C3)[C@H](C)CCC3C(C)(C)[C@H](O)[C@H](O)C[C@@]32C)C1=O", "note": "(some centres undefined)", "Potency": "inactive"}, {"compound": "O=C(CCc1ccccc1)c1c(O)c([C@@H]2O[C@H](CO)[C@@H](O)[C@H](O)[C@H]2O)c(O)c([C@@H]2O[C@H](CO)[C@@H](O)[C@H](O)[C@H]2O)c1O", "Potency": "inactive"}, {"compound": "CC(C)(C)NS(=O)(=O)c1ccc(-c2ccc3[nH]nc(N)c3c2)cc1", "Potency": "inactive"}, {"compound": "CC1CCC2C(C)(C)C(O)C(O)CC2(C)C12Cc1c(O)cc(CO)c(C=O)c1O2", "note": "(centres undefined)", "Potency": "inactive"}, {"compound": "C/C=C/C=C/C(=O)OC1CC/C=C/C(O)C(O)C(CCC)OC1=O", "note": "(centres undefined)", "Potency": "inactive"}, {"compound": "CC1OC(OC2C(OC(=O)[C@]34CCC(C)(C)C[C@H]3C3=CCC5[C@@]6(C)CC[C@H](OC7OC(C(=O)O)C(O)C(O)C7O)C(C)(C)C6CC[C@@]5(C)[C@]3(C)CC4O)OC(CO)C2O)C(O)C(O)C1OC1OCC(O)C(O)C1O", "note": "(some centres undefined)", "activity change, negative = cytotoxicity": "7.83% [at 9.29 µM]"}, {"compound": "COc1cccc(C)c1C(=O)O[C@@H]1C[C@H](O[C@H]2[C@H](O)C[C@H](O[C@@H]3CCC[C@H]4[C@H]3C=C[C@@H]3CCCC/C=C/[C@H]5C=C(C(=O)O)[C@@H](C)C[C@@]56OC(=O)C(=C6O)OC(=O)[C@@]34C)O[C@@H]2C)O[C@H](C)[C@H]1O", "outcome": "inactive [at 9.29 µM]"}, {"compound": "C[C@@H]1O[C@@H](OC2C(O[C@H]3[C@H](O[C@H]4CC[C@@]5(C)C(CC[C@]6(C)C5CC=C5C7CC(C)(C)CC(O)[C@]7(C)CC[C@]56C)C4(C)C)O[C@H](C(=O)O)[C@@H](O)[C@@H]3O)OC(CO)C(O)C2O)[C@H](O)[C@H](O)[C@H]1O", "note": "(some centres undefined)", "activity change, negative = cytotoxicity": "3.3% [at 9.29 µM]"}, {"compound": "Cc1ccccc1-n1nc(-c2c(-c3ccc(F)cc3)nn3c2NC[C@@H](CO)C3)ccc1=O", "Potency": "inactive"}, {"compound": "CC1=CC2=C(C)C(=O)C(C)(O)C(O)C2CO1", "note": "(centres undefined)", "Potency": "inactive"}, {"compound": "C=C(COC(=O)C(C)C)C1Oc2cc(C(C)=O)ccc2C1OC(=O)C(C)C", "note": "(centres undefined)", "Potency": "inactive"}, {"compound": "CCC(C)C1NC(=O)C2CCCN2C(=O)C(CC(O)CO)OC(=O)CCNC(=O)C(C)N(C)C(=O)C(C(C)C)N(C)C1=O", "note": "(centres undefined) (cyclo([X13]PI[NMeV][NMeA][βAla]); configuration not given here)", "Potency": "inactive"}, {"compound": "CCN(CCN(C)C)C(=O)CNCc1cc(C(N)=O)ccn1", "Potency": "inactive"}, {"compound": "COC(=O)/C=C/c1ccc(O[C@@H]2O[C@H](CO)[C@@H](O)[C@H](O)[C@H]2O)cc1", "Potency": "inactive"}, {"compound": "COc1cc(C2Oc3c(OC)cc(/C=C/C(=O)OC4CC(O)(C(=O)O)CC(O)C4O)cc3C2CO)ccc1O", "note": "(centres undefined)", "Potency": "inactive"}, {"compound": "Cc1onc(-c2ccccc2Cl)c1C(=O)N(C)c1ccc(Cl)cc1", "Potency": "inactive"}, {"compound": "CC(O)C(=O)/C=C/C=C/C(=O)OC1C=C2COC(=O)C2(O)C2(C)CCCC(C)(C)C12", "note": "(centres undefined)", "Potency": "inactive"}, {"compound": "COc1cc(Cc2cnc(N)nc2N)c(C(C)C)cc1OC", "Potency": "inactive"}, {"compound": "C=C1CC[C@@H]2C(C)(C)CCC[C@@]2(C)[C@@H]1CC/C(=C/C(=O)OC)COC(C)=O", "Potency": "inactive"}, {"compound": "COC(=O)[C@H](c1ccccc1Cl)N1CCC2SC(=O)C=C2C1", "note": "(some centres undefined)", "Potency": "inactive"}, {"compound": "FC(F)(F)c1nnc2c(Sc3ccccc3)nc3ccc(Cl)cc3n12", "Potency": "4.61 µM (active)"}, {"compound": "CCCC1=CC2=C(CO1)C(=O)C(C)(O)C(OC(=O)c1c(C)cc(OC)cc1O)C2", "note": "(centres undefined)", "Potency": "inactive"}, {"compound": "CC12CC(c3ccoc3)OC(=O)C1CCC1(C)C2CCC(O)C1(C)O", "note": "(centres undefined)", "Potency": "inactive"}, {"compound": "C[C@@H]1O[C@@H](O[C@H]2[C@H](OC(=O)[C@]34CCC(C)(C)C[C@H]3C3=CCC5[C@@]6(C)CC[C@H](O[C@@H]7O[C@H](CO[C@@H]8OC[C@H](O)[C@H](O)[C@H]8O[C@@H]8OC[C@@H](O)[C@H](O)[C@H]8O)[C@@H](O)[C@H](O)[C@H]7O)C(C)(C)C6CC[C@@]5(C)[C@]3(C)C[C@H]4O)O[C@H](CO)[C@@H](O)[C@@H]2O)[C@H](O[C@@H]2O[C@H](CO)[C@@H](O)[C@H](O)[C@H]2O)[C@H](O)[C@H]1O[C@@H]1OC[C@@H](O)[C@H](O[C@@H]2OC[C@@H](O)[C@H](O)[C@H]2O)[C@H]1O", "note": "(some centres undefined)", "activity change, negative = cytotoxicity": "9.58% [at 5.11 µM]"}, {"compound": "C=CC(C)(O)CCC1C(C)(O)CCC2C(C)(C)CCCC21C", "note": "(centres undefined)", "Potency": "inactive"}, {"compound": "CC(C)c1cc2c(c(O)c1O)[C@@]13CCCC(C)(C)C1[C@@H](O)[C@@H]2OC3=O", "note": "(some centres undefined)", "Potency": "inactive"}, {"compound": "C[C@]1(O)CC[C@@H]2C(C(=O)O)=CO[C@@H](O[C@@H]3O[C@H](COC(=O)/C=C/c4ccc(O)c(O)c4)[C@@H](O)[C@H](O)[C@H]3O)[C@@H]21", "Potency": "inactive"}, {"compound": "CC(O)C1CCC2C3CCC4CC(OC5OC(C(=O)O)C(O)C(O)C5O)CCC4(C)C3CCC12C", "note": "(centres undefined)", "Potency": "inactive"}, {"compound": "C[C@H]1CCN2C[C@]34C[C@@]5(C(=O)Nc6c5ccc5c6OC=CC(C)(C)O5)C(C)(C)C3C[C@]12C(=O)N4C", "note": "(some centres undefined)", "Potency": "inactive"}, {"compound": "OC[C@@]1(O)CO[C@H](OC[C@H]2O[C@@H](OC(CCCCc3ccc(O)cc3)CCc3ccc(O)cc3)[C@H](O)[C@@H](O)[C@@H]2O)[C@@H]1O", "note": "(some centres undefined)", "Potency": "inactive"}, {"compound": "CCC(C)/C=C(C)/C=C/C(=O)C1CCC(O)C(C)(O)C1=O", "note": "(centres undefined)", "Potency": "inactive"}]}]}
